# From the supplement of paper PMC8728848
# This excerpt belongs to a sample that is enriched for the strongest signals.
# B1: SspB C123 (Streptococcus gordonii), Q54186 (protein)
# chain: MAHFHYSSLLAQPQINKEIKNEDGVDIDRTLVAKQSIGKFELKTEALTAGRPKTTSFVLVDPLPTGYKFDLDATKAASTGFDTTYDEASHTVTFKATDETLATYNADLTKPVETLHPTVVGRVLNDGATYTNNFTLTVNDAYGIKSNVVRVTTPGKPNDPDNPNNNYIKPTKVNKNKEGLNIDGKEVLAGSTNYYELTWDLDQYKGDKSSKEAIQNGFYYVDDYPEEALDVRPDLVKVADEKGNQVSGVSVQQYDSLEAAPKKVQDLLKKANITVKGAFQLFSADNPEEFYKQYVSTGTSLVITDPMTVKSEFGKTGGKYENKAYQIDFGNGYATEVVVNNVPKITPKKDVTVSLDPTSENLDGQTVQLYQTFNYRLIGGFIPQNHSEELEDYSFVDDYDQAGDQYTGNYKTFSSLNLTMKDGSVIKAGTDLTSQTTAETDATNGIVTVRFKEDFLQKISLDSPFQAETYLQMRRIAIGTFENTYVNTVNKVAYASAAALEHHHHHH
# Key:
# Experiment in all cases: glycan array binding signal (z-score within array); higher = stronger binding
# Settings in all cases: glycan notation: IUPAC condensed, linker removed
# [1] = biological target: Fuc(a1-2)Gal(b1-3)GalNAc(a1-3)[Fuc(a1-2)]Gal(b1-4)GlcNAc
# Summary of the method: (§1)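 Columns mapping to the same glycan were averaged after glycan names were converted to IUPAC-condensed notation. The data come from 3228 arrays in the Consortium for Functional Glycomics database, limited to those with an available protein sequence. Binding is reported as a within-array Z-score averaged across arrays of one protein sequence and across linkers.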
# [2] = biological target: Fuc(a1-2)Gal(b1-3)GlcNAc(b1-3)[Gal(b1-4)GlcNAc(b1-6)]Gal(b1-4)Glc
# Summary of the method: as §1
# [3] = biological target: Fuc(a1-2)Gal(b1-4)GlcNAc(b1-2)[Fuc(a1-2)Gal(b1-4)GlcNAc(b1-4)]Man(a1-3)[Fuc(a1-2)Gal(b1-4)GlcNAc(b1-2)Man(a1-6)]Man(b1-4)GlcNAc(b1-4)GlcNAc
# Summary of the method: as §1
# [4] = biological target: Fuc(a1-2)Gal(b1-4)GlcNAc(b1-3)GalNAc
# Summary of the method: as §1
# [5] = biological target: Fuc(a1-2)Gal(b1-4)[Fuc(a1-3)]GlcNAc(b1-3)GalNAc
# Summary of the method: as §1
# [6] = biological target: Fuc(a1-2)[GalNAc(a1-3)]Gal
# Summary of the method: as §1
# [7] = biological target: Fuc(a1-2)[GalNAc(a1-3)]Gal(b1-3)GlcNAc
# Summary of the method: as §1
# [8] = biological target: Fuc(a1-2)[GalNAc(a1-3)]Gal(b1-3)GlcNAc(b1-6)GalNAc
# Summary of the method: as §1
# [9] = biological target: Fuc(a1-2)[GalNAc(a1-3)]Gal(b1-4)GlcNAc
# Summary of the method: as §1
# [10] = biological target: Fuc(a1-3)[Gal3S(b1-4)]GlcNAc
# Summary of the method: as §1
# [11] = biological target: Gal(a1-3)Gal(b1-4)GlcNAc(b1-3)GalNAc
# Summary of the method: as §1
# [12] = biological target: Gal(b1-3)GlcNAc(b1-3)Gal(b1-4)Glc
# Summary of the method: as §1
# Gal(b1-4)GlcNAc(b1-2)Man = biological target: Gal(b1-4)GlcNAc(b1-2)Man
# Summary of the method: as §1
# [13] = biological target: Gal(b1-4)GlcNAc(b1-3)Gal(b1-3)GlcNAc
# Summary of the method: as §1
# [14] = biological target: Gal(b1-4)GlcNAc(b1-3)Gal(b1-4)GlcNAc(b1-3)Gal(b1-4)GlcNAc(b1-2)Man(a1-3)[Gal(b1-4)GlcNAc(b1-3)Gal(b1-4)GlcNAc(b1-3)Gal(b1-4)GlcNAc(b1-2)Man(a1-6)]Man(b1-4)GlcNAc(b1-4)[Fuc(a1-6)]GlcNAc
# Summary of the method: as §1
# [15] = biological target: Gal(b1-4)GlcNAc(b1-3)Gal(b1-4)GlcNAc(b1-3)Gal(b1-4)GlcNAc(b1-3)Gal(b1-4)GlcNAc(b1-3)Gal(b1-4)GlcNAc(b1-2)Man(a1-3)[Gal(b1-4)GlcNAc(b1-3)Gal(b1-4)GlcNAc(b1-3)Gal(b1-4)GlcNAc(b1-3)Gal(b1-4)GlcNAc(b1-3)Gal(b1-4)GlcNAc(b1-2)Man(a1-6)]Man(b1-4)GlcNAc(b1-4)[Fuc(a1-6)]GlcNAc
# Summary of the method: as §1
# [16] = biological target: Gal(b1-4)GlcNAc(b1-3)Gal(b1-4)GlcNAc(b1-3)Gal(b1-4)GlcNAc(b1-3)Gal(b1-4)GlcNAc(b1-3)Gal(b1-4)GlcNAc(b1-2)[Gal(b1-4)GlcNAc(b1-3)Gal(b1-4)GlcNAc(b1-3)Gal(b1-4)GlcNAc(b1-3)Gal(b1-4)GlcNAc(b1-3)Gal(b1-4)GlcNAc(b1-6)]Man(a1-6)[Gal(b1-4)GlcNAc(b1-3)Gal(b1-4)GlcNAc(b1-3)Gal(b1-4)GlcNAc(b1-3)Gal(b1-4)GlcNAc(b1-3)Gal(b1-4)GlcNAc(b1-2)Man(a1-3)]Man(b1-4)GlcNAc(b1-4)[Fuc(a1-6)]GlcNAc
# Summary of the method: as §1
# [17] = biological target: Gal(b1-4)GlcNAc(b1-3)GalNAc
# Summary of the method: as §1
# [18] = biological target: Gal(b1-4)GlcNAc(b1-6)[Gal(b1-3)]GalNAc
# Summary of the method: as §1
# [19] = biological target: Gal3S(b1-3)[Fuc(a1-4)]GlcNAc
# Summary of the method: as §1
# Gal3S(b1-4)Glc6S = biological target: Gal3S(b1-4)Glc6S
# Summary of the method: as §1
# Gal3S(b1-4)GlcNAc = biological target: Gal3S(b1-4)GlcNAc
# Summary of the method: as §1
# [20] = biological target: Gal3S(b1-4)[Fuc(a1-3)]Glc6S
# Summary of the method: as §1
# Gal6S(b1-4)GlcNAc6S = biological target: Gal6S(b1-4)GlcNAc6S
# Summary of the method: as §1
# [21] = biological target: GalNAc(b1-3)Gal(a1-6)Gal(b1-4)Glc
# Summary of the method: as §1
# GalNAc4S6S(b1-4)GlcNAc = biological target: GalNAc4S6S(b1-4)GlcNAc
# Summary of the method: as §1
# Glc(b1-4)Glc = biological target: Glc(b1-4)Glc
# Summary of the method: as §1
# GlcA(b1-3)Gal = biological target: GlcA(b1-3)Gal
# Summary of the method: as §1
# GlcA(b1-6)Gal = biological target: GlcA(b1-6)Gal
# Summary of the method: as §1
# [22] = biological target: GlcNAc(b1-2)Man(a1-3)[GlcNAc(b1-4)][GlcNAc(b1-2)Man(a1-6)]Man(b1-4)GlcNAc(b1-4)[Fuc(a1-6)]GlcNAc
# Summary of the method: as §1
binder,measurement,setting,value
B1,glycan array binding signal (z-score),[1],-1.8
same,glycan array binding signal (z-score),[2],-0.17
same,glycan array binding signal (z-score),[3],2.68
same,glycan array binding signal (z-score),[4],-0.78
same,glycan array binding signal (z-score),[5],3.99
same,glycan array binding signal (z-score),[6],-0.539
same,glycan array binding signal (z-score),[7],0.229
same,glycan array binding signal (z-score),[8],-0.099
same,glycan array binding signal (z-score),[9],-0.406
same,glycan array binding signal (z-score),[10],0.073
same,glycan array binding signal (z-score),[11],-0.133
same,glycan array binding signal (z-score),[12],0.516
same,glycan array binding signal (z-score),Gal(b1-4)GlcNAc(b1-2)Man,-0.183
same,glycan array binding signal (z-score),[13],1.37
same,glycan array binding signal (z-score),[14],1.26
same,glycan array binding signal (z-score),[15],0.993
same,glycan array binding signal (z-score),[16],2.74
same,glycan array binding signal (z-score),[17],0.085
same,glycan array binding signal (z-score),[18],0.155
same,glycan array binding signal (z-score),[19],0.284
same,glycan array binding signal (z-score),Gal3S(b1-4)Glc6S,0.314
same,glycan array binding signal (z-score),Gal3S(b1-4)GlcNAc,0.468
same,glycan array binding signal (z-score),[20],5.71
same,glycan array binding signal (z-score),Gal6S(b1-4)GlcNAc6S,1.05
same,glycan array binding signal (z-score),[21],-0.455
same,glycan array binding signal (z-score),GalNAc4S6S(b1-4)GlcNAc,-0.886
same,glycan array binding signal (z-score),Glc(b1-4)Glc,-0.604
same,glycan array binding signal (z-score),GlcA(b1-3)Gal,-1.48
same,glycan array binding signal (z-score),GlcA(b1-6)Gal,3.52
same,glycan array binding signal (z-score),[22],-0.492
